Measured values published in PubChem BioAssay (NCI).
Compounds without any hit were thinned out: in the full panel of roughly 79,000, 15% have a hit. Unmarked numbers belong to inactive results. The source made the active and inactive calls. Rule as the data show it: active = growth inhibition above about 70%; inactive = the rest.

What was measured:
[1] = NCI Yeast Anticancer Drug Screen. Data for the rad50 strain (AID 155);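 also: 0% = growth of vehicle-only cultures of the same strain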; details: S. cerevisiae rad50 strain growth inhibition, hits give high values
Summary of the method: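 Readout: growth inhibition relative to vehicle-treated cultures. Compound exposure was carried out in a genetically defined yeast strain deficient in DNA damage repair.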

[2] = NCI Yeast Anticancer Drug Screen. Data for the mec2-1 strain (AID 157); details: S. cerevisiae mec2-1 strain, hits give high values
Summary of the method: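 Using mec2-1 yeast: add compound, measure growth, express inhibition versus vehicle-treated cultures.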

[3] = NCI Yeast Anticancer Drug Screen. Data for the sgs1 mgt1 strain (AID 161);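 also: 0% = growth of cultures given vehicle only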; details: S. cerevisiae sgs1 mgt1 strain, hits give high values
Summary of the method: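 Compounds are added to genetically altered yeast, and growth is compared with cultures given vehicle alone to give percent inhibition.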

[4] = NCI Yeast Anticancer Drug Screen. Data for the cln2 rad14 strain (AID 165);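 also: 0% = growth equal to vehicle treated cultures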; details: S. cerevisiae cln2 rad14 strain, hits give high values
Summary of the method: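 Yeast strain cln2 rad14, bearing defects in cell cycle control and DNA repair, serves as the test system; values reflect growth inhibition compared with vehicle.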

[5] = NCI Yeast Anticancer Drug Screen. Data for the bub3 strain (AID 167); details: S. cerevisiae bub3 mutant strain, hits give high values
Summary of the method: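 Readout: yeast growth inhibition, expressed relative to vehicle-only wells. The test organism is a mutant strain from a panel with lesions in DNA repair or checkpoint genes.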

[6] = NCI Yeast Anticancer Drug Screen. Data for the mlh1 rad18 strain (AID 175); details: S. cerevisiae mlh1 rad18 strain growth inhibition, hits give high values
Summary of the method: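 Steps: expose repair-defective yeast to compound; measure growth; express inhibition against vehicle-treated controls.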

[7] = at 5.0 µM (retest, dose inferred, filed as 0.5)
[8] = at 50.0 µM (retest, dose inferred, filed as 5.0)

| SMILES | growth inhibition [1, 7] [%] | growth inhibition [1, 8] | growth inhibition ([1]; at 50.0 µM) | growth inhibition [2, 7] [%] | growth inhibition [2, 8] | growth inhibition ([2]; at 50.0 µM) | growth inhibition [3, 7] | growth inhibition [3, 8] | growth inhibition ([3]; at 50.0 µM) | growth inhibition [4, 7] [%] | growth inhibition [4, 8] | growth inhibition ([4]; at 50.0 µM) | growth inhibition [5, 7] | growth inhibition [5, 8] | growth inhibition ([5]; at 50.0 µM) | growth inhibition [6, 7] | growth inhibition [6, 8] | growth inhibition ([6]; at 50.0 µM) |
| --- | --- | --- | --- | --- | --- | --- | --- | --- | --- | --- | --- | --- | --- | --- | --- | --- | --- | --- |
| COc1ccc(NS(=O)(=O)c2ccc(N=Cc3c4ccccc4nc4cc(Cl)ccc34)cc2)nn1 | 23 | -9% | 94.2% (active) | 14 | -5% | 91.8% (active) | 17% | -8% | 95.6% (active) | 5 | -6% | 36.9% | 22% | -4% | 52.2% | 13% | -4% | 95.8% (active) |
| CCn1c2nc(=O)n(C)c(=O)c-2[n+]([O-])c2cc(C)ccc21 | 16 | 70% (active) | 70.5% (active) | 8 | 33% | 26.4% | 4% | 27% | 44.5% | -2 | 7% | 25.1% | -1% | 13% | 14.9% | 0% | 49% | 10.8% |
| COc1ccc2c(c1)sc(/C=C/c1ccc(O)c3ncccc13)[n+]2C | 12 | 88% (active) | 92.3% (active) | 49 | 92% (active) | 93.6% (active) | -53% | 94% (active) | 92% (active) | 3 | 86% (active) | 90.3% (active) | 19% | 86% (active) | 89.9% (active) | 62% | 92% (active) | 92.4% (active) |
| O=C1NC(=O)C(Cc2ccccc2)(Cc2ccccc2)S1 | 5 | 98% (active) | 99.2% (active) | 10 | 99% (active) | 99.4% (active) | -16% | 98% (active) | 99.3% (active) | 21 | 99% (active) | 99.2% (active) | 17% | 99% (active) | 99.5% (active) | 6% | 99% (active) | 99.2% (active) |
| CCN(CC)CCO/N=C1\CC[C@H]2[C@@H]3CCc4cc(OC)ccc4[C@H]3CC[C@]12C | 31 | 99% (active) | 89.1% (active) | 27 | 98% (active) | 92.2% (active) | 58% | 98% (active) | 91.3% (active) | 67 | 98% (active) | 89% (active) | 66% | 98% (active) | 90.7% (active) | 34% | 99% (active) | 89.7% (active) |
| Cc1ccc(C(=O)C(CN(C)C)CN(C)C)cc1 | 16 | 41% | 83.7% (active) | 12 | 63% | 92.3% (active) | 20% | 76% (active) | 88.5% (active) | 17 | 39% | 73.2% (active) | 16% | 65% | 88.7% (active) | 14% | 72% (active) | 88% (active) |
| CCC1CN2CCc3cc(OC)c(OC)cc3C2CC1CC1c2cc(OC)c(OC)cc2CCN1C(=O)C(Cc1c[nH]c2ccccc12)NC(=O)OC(C)(C)C (configuration not stated) | -4 | 97% (active) | 96.8% (active) | -6 | 98% (active) | 88.3% (active) | -5% | 49% | 53% | -13 | 98% (active) | 93.5% (active) | -5% | 98% (active) | 59.5% | -3% | 98% (active) | 93.8% (active) |
| CCCCCCCCCCCCCCCC(=O)NCCN(C)C | -2 | 98% (active) | 98.7% (active) | -2 | 99% (active) | 97% (active) | 23% | 98% (active) | 56.8% | -3 | 99% (active) | 88.8% (active) | -5% | 99% (active) | 97% (active) | 1% | 98% (active) | 98.8% (active) |
| CC(C)=NOCCOC(=O)C(c1ccccc1)c1ccccc1 | -4 | 3% | 80.7% (active) | -5 | 2% | 75% (active) | -8% | -2% | 92% (active) | 0 | 18% | 39.6% | 7% | 25% | 96.6% (active) | -6% | 0% | 89% (active) |
| COC1OC2=CCC3C(=O)NC(=O)C3C2[C@H](OCc2ccccc2)C1OCc1ccccc1 (some centres not stated) | 11 | 99% (active) | 98.4% (active) | -13 | 99% (active) | 99.7% (active) | 11% | 99% (active) | 98.8% (active) | 0 | 99% (active) | 93.5% (active) | 2% | 97% (active) | 98.8% (active) | 4% | 98% (active) | 98.9% (active) |
| Cc1cc2c(cc1S(=O)(=O)O)C1C(C3C2C2(Cl)C(Cl)=C(Cl)C3(Cl)C2(Cl)Cl)C2(Cl)C(Cl)=C(Cl)C1(Cl)C2(Cl)Cl (configuration not stated) | 1 | 69% | 82.4% (active) | -14 | 72% (active) | 74.4% (active) | 27% | 87% (active) | 86.8% (active) | 33 | 84% (active) | 60.7% | -15% | 82% (active) | 70.8% (active) | -20% | 87% (active) | 79.2% (active) |
| CCOC(=O)CC1=NC(=Nc2cc(Cl)ccc2Cl)SC1 | 21 | 66% | 64.5% | 23 | 56% | 40.8% | 22% | 69% | 79.6% (active) | 24 | 30% | 25.7% | 29% | 82% (active) | 77.2% (active) | 38% | 75% (active) | 66.5% |
| c1ccc(-c2c3ccccc3cc3ccc4ccccc4c23)nc1 | 8 | 48% | 78.7% (active) | -6 | 40% | 52.9% | 0% | -42% | 62.3% | 10 | 45% | 49.5% | 3% | 71% (active) | 71% (active) | -8% | 43% | 81.2% (active) |
| CCN(CC)C(=S)n1c(=S)nc(N(CC)CC)sc1=S | 57 | 97% (active) | 89.3% (active) | 42 | 98% (active) | 92.2% (active) | 63% | 99% (active) | 92.5% (active) | 39 | 86% (active) | 88.9% (active) | 54% | 83% (active) | 91.2% (active) | 75% (active) | 98% (active) | 89.8% (active) |
| COc1ccccc1NC(=O)Oc1ccc(C(C)(CCC(=O)O)c2ccc(OC(=O)Nc3ccccc3OC)cc2)cc1 | -2 | 13% | -9.65% | 8 | 25% | -1.8% | -31% | -7% | 11.7% | 2 | -20% | 39.8% | 0% | 15% | 8.05% | -26% | -45% | -24.6% |
| Cc1ccc(S(=O)(=O)OCC(/C=N/NC(N)=O)OCOC(C)/C=N/NC(N)=O)cc1 (configuration not stated) | -2 | -7% | 14.8% | 0 | -5% | 99.2% (active) | -4% | -8% | 1.95% | 1 | -8% | 46.8% | 1% | -2% | -1.4% | 1% | -3% | 19.1% |
| CC(=O)NS(=O)(=O)c1ccc(N=Cc2cc(Cl)cc(Cl)c2O)cc1 | 25 | 98% (active) | 83% (active) | 19 | 99% (active) | 92.1% (active) | 13% | 79% (active) | 44.5% | 46 | 98% (active) | 87.8% (active) | 44% | 99% (active) | 90.7% (active) | 67% | 99% (active) | 88% (active) |
| Cc1ccc(S(=O)(=O)NC(Cc2ccccc2)C(=O)CCl)cc1 (configuration not stated) | 61 | 99% (active) | 89.9% (active) | 66 | 99% (active) | 92.8% (active) | 74% (active) | 98% (active) | 88.8% (active) | 44 | 88% (active) | 84.8% (active) | 79% (active) | 99% (active) | 84.5% (active) | 86% (active) | 98% (active) | 84.7% (active) |
| O=[N+]([O-])c1ccc(S(=O)(=O)Cc2ccccc2)c2nonc12 | 6 | 99% (active) | 99% (active) | 11 | 99% (active) | 98.8% (active) | 10% | 99% (active) | 99% (active) | -11 | 98% (active) | 96.3% (active) | 2% | 99% (active) | 98.4% (active) | 6% | 99% (active) | 98.2% (active) |
